Outcome and Potency data for eleven compounds are collected here from PubChem BioAssay (Tox21).

The structures appear in SMILES notation. Several values for one entry are separate records, joined by “and”; a condition that tells them apart may be missing. Equal entries are not always repeated. Records with an inconclusive call do not appear. A structure can be active in one record and inactive in another. Activity calls are given as the source filed them. Unless noted, the call rests on the fitted dose curve.

The target in test [1] is Peroxisome proliferator-activated receptor delta (Homo sapiens) (UniProt Q03181). The test can be described thus: qHTS assay to identify small molecule agonists of the peroxisome proliferator-activated receptor delta (PPARd) signaling pathway (AID 743212). Summed up: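 Quantitative high-throughput agonist screen in a HEK293H beta-lactamase reporter line under UAS control. Compounds in DMSO, at 37 C. Fluorescence read after 2 h with FRET substrate at room temperature.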
Background: Quantitative high-throughput screening tests each substance at several concentrations.

A short description of test [2]: qHTS assay to identify small molecule antagonists of the peroxisome proliferator-activated receptor delta (PPARd) signaling pathway - cell viability counter screen (AID 743213; active means well fitted curve in the direction sought with a large enough effect in the repeat runs; an effect the other way counts as inactive or inconclusive; further: nearly all actives have a fitted effect of over 50% in size). Summed up:
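PPARd-bla HEK293H cells were treated with compounds plus agonist L165041 (300 nM final) for 17 h at 37 C. Viability was then read in the same wells by CellTiter-Glo luminescence after 30 min at room temperature.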

For test [3], the target named is Bile acid receptor (Homo sapiens) (UniProt Q96RI1). The test can be described thus: qHTS assay to identify small molecule antagonists of the farnesoid-X-receptor (FXR) signaling pathway (AID 743217; active means well fitted inhibition curve with a large enough effect in the signal ratio in the repeat runs, not every such curve was filed as active; the % refers to the signal ratio). The gist of the method:
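GeneBLAzer FXR-UAS-bla HEK 293T, CDCA-stimulated (50 uM final). Compound treatment 16 h, 37 °C. Detection: beta-lactamase cleavage of B/G FRET substrate, fluorescence.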

Test [4] in a line: qHTS assay to identify small molecule agonists of the farnesoid-X-receptor (FXR) signaling pathway - cell viability counter screen (AID 743218; active means well fitted curve in the direction sought with a large enough effect in the repeat runs; an effect the other way counts as inactive or inconclusive; further: nearly all actives have a fitted effect of over 45% in size). The gist of the method:
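Parallel cytotoxicity test: compound-treated (16 h, 37 C) HEK 293T FXR-bla reporter cells were lysed with CellTiter-Glo and luminescence recorded.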

In test [5] the target is Bile acid receptor (Homo sapiens) (UniProt Q96RI1). Nature of the test: qHTS assay to identify small molecule agonists of the farnesoid-X-receptor (FXR) signaling pathway (AID 743220; active means well fitted activation curve with a large enough effect in the signal ratio in the repeat runs, not every such curve was filed as active; the % refers to the signal ratio). Summed up: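 Beta-lactamase reporter under UAS control in GeneBLAzer FXR HEK 293T cells (5000/well) measured with LiveBLAzer FRET substrate after 2 h at room temperature. Compound exposure lasted 16 h at 37C.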

The nature of test [6]: qHTS assay to identify small molecule antagonists of the farnesoid-X-receptor (FXR) signaling pathway - cell viability counter screen (AID 743221; active means well fitted cell-killing curve with a large enough effect in the repeat runs, not every such curve was filed as active; further: nearly all actives have a fitted effect of over 50% in size). The gist of the method: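 Luminescence from CellTiter-Glo measures cytotoxicity in GeneBLAzer FXR-UAS-bla HEK 293T cells. Cells were exposed to compounds with 50 uM chenodeoxycholic acid (final) for 16 h at 37 C, in wells also used for the reporter readout.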

For test [7], the target named is Vitamin D3 receptor (Homo sapiens) (UniProt P11473). Nature of the test: qHTS assay to identify small molecule agonists of the vitamin D receptor (VDR) signaling pathway (AID 743222). The gist of the method:
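In VDR-bla cells, compound-induced beta-lactamase expression is quantified by FRET substrate fluorescence. Treatment lasts 16 h at 37C; substrate develops 2 h at room temperature.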

For test [8] the target is unchanged. Nature of the test: qHTS assay to identify small molecule antagonists of the vitamin D receptor (VDR) signaling pathway (AID 743223; active means well fitted inhibition curve with a large enough effect in the signal ratio in the repeat runs, not every such curve was filed as active; the % refers to the signal ratio). The gist of the method:
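Antagonist mode uses 1alpha,25-dihydroxyvitamin D3 at 3 nM final as stimulus. VDR-bla cells receive compounds in DMSO, incubate 16 h at 37C, then a beta-lactamase FRET substrate for 2 h at room temperature before fluorescence measurement.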

Test [9] is described as follows: qHTS assay to identify small molecule agonists of the vitamin D receptor (VDR) signaling pathway - cell viability counter screen (AID 743224; active means well fitted curve in the direction sought with a large enough effect in the repeat runs; an effect the other way counts as inactive or inconclusive; further: nearly all actives have a fitted effect of over 50% in size; further: potency means the concentration at half of the fitted maximal effect). The gist of the method:
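Plated VDR-bla cells (4 h, 37C) received compound, incubated 16 h, then LiveBLAzer substrate 2 h RT; CellTiter-Glo added afterwards, luminescence read at 30 min.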

Test [10] can be described thus: qHTS assay to identify small molecule agonists of the NFkB signaling pathway (AID 1159509; active means well fitted curve in the direction sought with a large enough effect in the signal ratio in the repeat runs, not every such curve was filed as active; the % refers to the signal ratio; further: series mostly up to about 61 µM). The gist of the method: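 After overnight attachment, reporter cells received test compounds, DMSO or positive controls and were incubated 5 hr at 37 C. FRET substrate was then added for 1.5 hr at room temperature before dual-emission fluorescence reading.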
The nature of test [11]: qHTS assay to identify small molecule agonists of the NFkB signaling pathway - cell viability counter screen (AID 1159515). Further: series mostly up to about 61 µM; nearly all actives have a fitted effect of over 55% in size. The gist of the method:
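Using the same wells as the NFkB reporter read, ME-180 NFkB-bla cells given compounds for 5 hr were assessed for viability via CellTiter-Glo, with luminescence taken after a 30 min room-temperature incubation.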

The nature of test [12]: qHTS assay to identify small molecule agonists of the endoplasmic reticulum stress response signaling pathway (AID 1159516; active means well fitted activation curve with a large enough effect in the signal ratio in the repeat runs, not every such curve was filed as active; the % refers to the signal ratio). The gist of the method: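 An ESRE-bla HeLa cell assay: compounds were pin-transferred from DMSO onto overnight-plated cells and left 5 hr at 37 C. Substrate was then loaded for 2 hr at room temperature before reading fluorescence at 460 nm and 530 nm.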

The nature of test [13]: qHTS assay to identify small molecule agonists of the endoplasmic reticulum stress response signaling pathway - cell viability counter screen (AID 1159517).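 Further: HeLa cells carrying an ER stress response element beta-lactamase reporter; series mostly up to about 61 µM; nearly all actives have a fitted effect of over 50% in size.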 Summed up:
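Counter-screen wells were identical to the reporter wells. Cells were plated at 1,500 per well and dosed for 5 hr, then read for luminescence 30 min after CellTiter-Glo addition.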

The nature of test [14]: qHTS assay to identify small molecule agonists of the AP-1 signaling pathway - cell viability counter screen (AID 1159525). Further: nearly all actives have a fitted effect of over 55% in size. Summed up: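 AP-1-bla ME-180 cells in Opti-MEM with 0.5% dialyzed FBS, compound exposure 5 h at 37 C in 15-point titration. Viability read in the same wells as ATP content by CellTiter-Glo luminescence, normalised to tetra-n-octylammonium bromide and DMSO controls.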

A short description of test [15]: qHTS assay to identify small molecule agonists of the AP-1 signaling pathway (AID 1159526).
In test [16] the target is Peroxisome proliferator-activated receptor delta (Homo sapiens) (UniProt Q03181). Nature of the test: qHTS assay to identify small molecule antagonists of the peroxisome proliferator-activated receptor delta (PPARd) signaling pathway (AID 743215; active means well fitted inhibition curve with a large enough effect in the signal ratio in the repeat runs, not every such curve was filed as active; the % refers to the signal ratio;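 further: cells stimulated with agonist L165041 at 300 nM final during compound exposure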; further: potency means the concentration at half of the fitted maximal effect). Summed up: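 HEK293H UAS-bla, PPARd; agonist L165041 300 nM final with cpd in DMSO; 37 C 17 h; FRET substrate, RT 2 h; fluorescence intensity.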

Test [17] in a line: qHTS assay to identify small molecule antagonists of the vitamin D receptor (VDR) signaling pathway - cell viability counter screen (AID 743225; active means well fitted curve in the direction sought with a large enough effect in the repeat runs; an effect the other way counts as inactive or inconclusive; further: nearly all actives have a fitted effect of over 50% in size). The gist of the method:
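Read-out: CellTiter-Glo luminescence measured 30 min after reagent addition at room temperature. Cells were VDR-bla HEK 293T exposed 16 h at 37C, 5% CO2, to compound with 3 nM final calcitriol agonist.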

For test [18], the target named is Nuclear receptor ROR-gamma (Homo sapiens) (UniProt P51449). The test can be described thus: qHTS assay to identify small molecule antagonists of the retinoid-related orphan receptor gamma (ROR-gamma) signaling pathway (AID 1159521; active means well fitted curve in the direction sought with a large enough effect in the repeat runs; an effect the other way counts as inactive or inconclusive). Summed up: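 CHO Tet-on RORγ, RORE-luc reporter. Cpd 2 h pre-incubation, then dox hyclate 1 uM final, 16 h, 37 C/5% CO2. ONE-Glo luminescence; decrease = antagonist.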

Test [19] concerns the target Retinoic acid receptor RXR-alpha (Homo sapiens) (UniProt P19793). Nature of the test: qHTS assay to identify small molecule agonists of the RXR signaling pathway (AID 1159527). Further: nearly all actives have a fitted effect of over 35% in size. The gist of the method: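 Read-out: beta-lactamase FRET ratio (405 nm excitation, 460 and 530 nm emission) after 2 hr substrate loading at room temperature. Cells were RXR-alpha-UAS-bla HEK 293T treated with compounds for 16 hr in 2% charcoal-stripped FBS medium.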

Bile acid receptor (Homo sapiens), sequence (Q96RI1 whole entry, looked up): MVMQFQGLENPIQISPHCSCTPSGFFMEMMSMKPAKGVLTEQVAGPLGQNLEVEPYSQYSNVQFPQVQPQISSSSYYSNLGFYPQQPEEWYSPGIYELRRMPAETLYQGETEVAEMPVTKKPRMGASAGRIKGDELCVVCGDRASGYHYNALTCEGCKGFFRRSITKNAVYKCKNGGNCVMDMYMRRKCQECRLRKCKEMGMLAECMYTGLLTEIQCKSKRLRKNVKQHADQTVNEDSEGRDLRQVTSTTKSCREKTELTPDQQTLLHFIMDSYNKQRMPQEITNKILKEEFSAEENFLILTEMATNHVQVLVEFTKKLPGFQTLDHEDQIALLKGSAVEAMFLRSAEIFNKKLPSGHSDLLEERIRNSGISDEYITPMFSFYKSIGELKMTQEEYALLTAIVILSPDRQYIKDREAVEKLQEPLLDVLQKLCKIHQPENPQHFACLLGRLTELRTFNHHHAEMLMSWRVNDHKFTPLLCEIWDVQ
Retinoic acid receptor RXR-alpha (Homo sapiens), sequence (P19793 whole entry, looked up): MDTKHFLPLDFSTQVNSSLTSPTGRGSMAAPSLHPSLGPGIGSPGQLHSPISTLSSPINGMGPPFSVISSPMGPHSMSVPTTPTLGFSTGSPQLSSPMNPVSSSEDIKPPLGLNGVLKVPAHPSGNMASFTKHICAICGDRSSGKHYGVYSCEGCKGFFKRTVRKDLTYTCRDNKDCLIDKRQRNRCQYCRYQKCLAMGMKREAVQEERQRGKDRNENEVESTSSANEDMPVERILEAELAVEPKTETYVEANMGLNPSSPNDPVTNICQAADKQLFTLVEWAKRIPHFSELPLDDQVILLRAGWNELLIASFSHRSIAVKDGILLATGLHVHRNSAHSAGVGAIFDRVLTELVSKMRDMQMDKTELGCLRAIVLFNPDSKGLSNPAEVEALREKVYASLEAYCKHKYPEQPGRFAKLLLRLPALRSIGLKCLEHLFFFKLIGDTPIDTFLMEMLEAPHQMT
Peroxisome proliferator-activated receptor delta (Homo sapiens), sequence (Q03181 whole entry, looked up): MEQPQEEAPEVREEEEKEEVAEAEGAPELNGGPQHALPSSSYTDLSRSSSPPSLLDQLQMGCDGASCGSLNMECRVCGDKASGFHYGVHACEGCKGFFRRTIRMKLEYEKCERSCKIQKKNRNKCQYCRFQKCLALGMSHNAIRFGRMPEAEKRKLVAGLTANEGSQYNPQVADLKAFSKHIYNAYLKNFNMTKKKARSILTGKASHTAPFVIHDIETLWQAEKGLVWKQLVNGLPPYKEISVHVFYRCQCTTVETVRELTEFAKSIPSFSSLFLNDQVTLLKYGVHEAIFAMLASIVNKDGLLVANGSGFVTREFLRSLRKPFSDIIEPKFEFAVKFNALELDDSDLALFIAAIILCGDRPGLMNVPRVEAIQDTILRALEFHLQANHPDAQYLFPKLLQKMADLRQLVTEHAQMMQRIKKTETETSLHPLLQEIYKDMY
Vitamin D3 receptor (Homo sapiens), sequence (P11473 whole entry, looked up): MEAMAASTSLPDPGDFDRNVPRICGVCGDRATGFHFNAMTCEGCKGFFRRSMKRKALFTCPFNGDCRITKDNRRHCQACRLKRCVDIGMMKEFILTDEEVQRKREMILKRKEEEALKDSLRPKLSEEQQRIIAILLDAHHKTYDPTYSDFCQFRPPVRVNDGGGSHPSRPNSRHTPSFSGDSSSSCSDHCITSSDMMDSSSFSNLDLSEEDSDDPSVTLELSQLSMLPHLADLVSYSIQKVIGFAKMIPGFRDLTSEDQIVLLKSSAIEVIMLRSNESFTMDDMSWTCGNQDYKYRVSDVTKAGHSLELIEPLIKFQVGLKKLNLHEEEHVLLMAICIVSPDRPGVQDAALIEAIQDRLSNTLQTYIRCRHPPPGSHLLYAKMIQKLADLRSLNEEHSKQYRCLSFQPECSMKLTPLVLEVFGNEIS

With `CC(=O)CC(=O)Nc1ccccc1`, the compound was classed as inactive in test [1], in [2], in [3], in [5], in test [7] and in test [8]. Moreover, the call in [10], in test [11], in [12], in test [13] and in test [15] was inactive. In addition, the Potency result in test [4], in test [6], in test [9] and in test [14] was “inactive” each time.

Turning to `ON=C1CCCCC1`, the result in test [1], in [2], in test [7], in [8], in test [17] and in test [10] was inactive. The compound was classed as inactive in [11], in test [12], in test [13] and in test [15]. Also, the Potency entry was “inactive and 43.6 µM (active)” in [16]; “inactive and 38.9 µM (active)” in test [9]. Further, the Potency entry in test [4], in test [6], in test [18] and in test [14] was “inactive” in each case.

For the compound `O=C(O)CCCC[C@@H]1SC[C@@H]2NC(=O)N[C@@H]21`, the outcome in test [1], in test [2], in test [7], in test [8], in test [10] and in test [11] was inactive. Also, the result in test [12], in [13] and in test [15] was inactive. Besides, the Potency entry in [16], in test [4], in test [6], in [9], in [18] and in test [14] was “inactive” in each case. Further, in test [19], the Potency entry is “inactive”.

As to `CCCCCCCCCCCCc1ccccc1`, the compound was classed as inactive in [1], in [2], in test [3], in test [5], in [7] and in [8]. Also, the compound was classed as inactive in test [17], in [10], in test [11], in test [12], in [13] and in test [15]. Also, the Potency result in test [16], in test [4], in test [9], in test [18] and in [14] was “inactive” each time.

Consider `Nc1ccccc1[N+](=O)[O-]`, for which the compound was classed as inactive in [1], in test [2], in test [3], in test [5], in [10] and in [11]. Further, the call in test [12], in test [13] and in test [15] was inactive. Further, the Potency entry in test [4], in test [6], in test [9], in test [18], in test [14] and in [19] was “inactive” throughout.

Consider `C[C@H]1C[C@@H]2[C@H]([C@@H](O)C[C@@]3(C)[C@H]2CC[C@]3(O)C(=O)CO)[C@@]2(C)C=CC(=O)C=C12`, for which the compound was called inactive in test [1], in test [2], in test [17], in test [10], in test [11] and in test [12]. The compound was classed as inactive in [13] and in [15]. For the same compound, the Potency entry in test [4], in [18], in [14] and in [19] was “inactive” in each case.

With `CC(=O)Nc1cccc(O)c1`, the compound was classed as inactive in [2], in test [17], in test [10], in test [11], in [12] and in test [13]. In addition, the call in [15] was inactive. For the same compound, the Potency result in test [4], in test [6], in [14] and in test [19] was “inactive” each time.

For the compound `Oc1cccc2ccccc12`, the outcome in [2], in test [3], in [5], in test [7], in test [8] and in test [17] was inactive. Also, the compound was called inactive in [10], in [11], in test [12], in test [13] and in [15]. Further, the Potency entry in [4], in test [6], in test [18] and in test [14] was “inactive” each time.

In the case of `Cc1cccnc1`, the outcome in test [2], in test [7], in test [8], in [17], in [10] and in [11] was inactive. The outcome in test [12], in test [13] and in test [15] was inactive. Also, the Potency entry in test [4], in [6], in test [9], in test [18], in test [14] and in test [19] was “inactive” throughout.

Consider `CCCCCCCCCCCCS`, for which the result in test [1], in [2], in test [7], in test [8], in test [17] and in test [10] was inactive. The result in test [11], in [12], in test [13] and in [15] was inactive. The Potency result in [16], in test [4], in test [6], in test [18], in [14] and in test [19] was “inactive” each time.

Consider `CC(O)COCC(C)O` (centres undefined), for which the call in [1], in test [2], in [3], in test [5], in test [7] and in test [8] was inactive. The outcome in test [10], in test [11], in test [12], in test [13] and in test [15] was inactive. The Potency entry in test [4], in [6], in test [9], in test [18] and in test [14] was “inactive” throughout.
